Data on seven compounds can be found in the supplement of paper PMC9262897, “Low-cost anti-mycobacterial drug discovery using engineered E. coli” (Nature Communications, 2022).

Structures can show the parent of a compound that is named as a salt. ± gives the standard deviation of the averaged measurements.

What all share (test): growth (OD600 after 10 h); higher = more growth (less inhibition)
The test system of test [1] is E. coli TESEC Alr+ wild-type control. Conditions: compound 0.1 mM; raw OD600 reference: median of DMSO wells 0.241, cell-free background 0.041. How it is done: (§1)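 TESEC Mtb Alr E. coli, or the Alr+ wild-type control, in 384-well plates with Prestwick library compounds at 0.1 mM and 1% DMSO, across arabinose induction levels of 1E3 to 1E7 nM. Growth is read as OD600 after 10 h at 37 °C in triplicate biological replicates.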

For test [2], the system named is E. coli TESEC Mtb Alr. Conditions: compound 0.1 mM. How it is done:
as §1

The test system of the next test is E. coli TESEC Mtb Asd. Conditions: compound 0.1 mM. How it is done: (§2)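 TESEC E. coli strains in which the native enzyme is deleted and replaced by arabinose-inducible Mtb Asd, DapB, CysH or TrpD, each grown in its selective medium. Strains were screened against the Prestwick library at 0.1 mM and 1% DMSO in 384-well format at low and high arabinose induction. Growth is read as OD600 after 10 h in triplicate.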

A further test has as its system E. coli TESEC Mtb DapB. Conditions: compound 0.1 mM. How it is done: as §2
For test [3], the system named is E. coli TESEC Alr+ wild-type control. Conditions: compound 0.1 mM; raw OD600 reference: median of DMSO wells 0.49, cell-free background 0.052. How it is done:
(§3)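 TESEC Mtb Alr E. coli (ΔaraC ΔtolC ΔentC Δalr ΔdadX, arabinose-inducible Mtb Alr) or the Alr+ wild-type control strain, grown in defined M9-fructose medium without D-alanine in 96-well plates with Prestwick library compounds at 0.1 mM and 1% DMSO. Low Alr induction is 0.1 µM arabinose and high induction is 10 mM arabinose.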

Test [4] concerns E. coli TESEC Mtb Alr. Conditions: compound 0.1 mM. How it is done:
as §3
The source holds these as a separate data set.

The mark [5] stands for this setting: arabinose 1000 nM, raw OD600 reference: median of DMSO wells 0.294, cell-free background 0.041.
The mark [6] stands for this setting: arabinose 10000 nM, raw OD600 reference: median of DMSO wells 0.264, cell-free background 0.041.
The mark [7] stands for this setting: arabinose 100000 nM, raw OD600 reference: median of DMSO wells 0.201, cell-free background 0.041.
[8] abbreviates: arabinose 1000000 nM, raw OD600 reference: median of DMSO wells 0.193, cell-free background 0.041.
[9] abbreviates: arabinose 10000000 nM, raw OD600 reference: median of DMSO wells 0.146, cell-free background 0.041.
[10] abbreviates: arabinose induction (level): High, raw OD600 reference: median of DMSO wells 0.331, cell-free background 0.041.
[11] abbreviates: arabinose induction (level): Low, raw OD600 reference: median of DMSO wells 0.417, cell-free background 0.041.
[12] abbreviates: arabinose induction (level): High, raw OD600 reference: median of DMSO wells […], cell-free background 0.041.
Where [13] appears, read: arabinose induction (level): Low, raw OD600 reference: median of DMSO wells 0.227, cell-free background 0.041.
The mark [14] stands for this setting: arabinose 100 nM, raw OD600 reference: median of DMSO wells 0.413, cell-free background 0.052.
The mark [15] stands for this setting: arabinose 10000000 nM, raw OD600 reference: median of DMSO wells […], cell-free background 0.052.

`c1ccc(CN(CC2=NCCN2)c2ccccc2)cc1` [Antazoline hydrochloride]: the growth in test [1] is 0.2355 ± 0.0022; with E. coli TESEC Mtb Alr [2] (setting [5]), 0.279 ± 0.02; in the test with E. coli TESEC Mtb Alr [2] (setting [6]), 0.254 ± 0.0091; in the test with E. coli TESEC Mtb Alr [2] (setting [7]), 0.194 ± 0.021; in the test with E. coli TESEC Mtb Alr [2] (setting [8]) it was 0.167 ± 0.0018; in the test on E. coli TESEC Mtb Alr [2] (setting [9]), 0.14 ± 0.0039. In addition, the growth in the test with E. coli TESEC Mtb Asd (setting [10]) came to 0.355 ± 0.017; with E. coli TESEC Mtb Asd (setting [11]), 0.441 ± 0.017; in the test with E. coli TESEC Mtb DapB (setting [12]), 0.185 ± 0.01; in the test with E. coli TESEC Mtb DapB (setting [13]), 0.225 ± 0.043; in test [3], 0.5 ± 0.083; in the test with E. coli TESEC Mtb Alr [4] (setting [14]), 0.412 ± 0.0059. This compound also gave a growth in the test with E. coli TESEC Mtb Alr [4] (setting [15]) of 0.364 ± 0.015.

With `C[C@@](Cc1ccc(O)c(O)c1)(NN)C(=O)O` [Carbidopa], the growth came to 0.225 ± 0.0049 in test [1]; 0.292 ± 0.024 in the test with E. coli TESEC Mtb Alr [2] (setting [5]); 0.118 ± 0.0053 in the test with E. coli TESEC Mtb Alr [2] (setting [6]); 0.228 ± 0.048 in the test with E. coli TESEC Mtb Alr [2] (setting [7]); 0.0919 ± 0.00096 with E. coli TESEC Mtb Alr [2] (setting [8]); 0.193 ± 0.0067 in the test on E. coli TESEC Mtb Alr [2] (setting [9]). Also, the growth in the test with E. coli TESEC Mtb Asd (setting [10]) is 0.283 ± 0.11; with E. coli TESEC Mtb Asd (setting [11]), 0.357 ± 0.04; in the test with E. coli TESEC Mtb DapB (setting [12]), 0.159 ± 0.016; in the test with E. coli TESEC Mtb DapB (setting [13]) it was 0.173 ± 0.018; in test [3], 0.499 ± 0.048; with E. coli TESEC Mtb Alr [4] (setting [14]), 0.375 ± 0.014. This compound came in with a growth in the test on E. coli TESEC Mtb Alr [4] (setting [15]) of 0.257 ± 0.012.

On to `COc1c(O[C@@H]2O[C@H](CO)[C@@H](O)[C@H](O)[C@H]2O)cc2c(c1OC)-c1ccc(SC)c(=O)cc1[C@@H](NC(C)=O)CC2` [Thiocolchicoside], for which the growth in test [1] amounted to 0.254 ± 0.01; in the test with E. coli TESEC Mtb Alr [2] (setting [5]), 0.307 ± 0.0068; in the test on E. coli TESEC Mtb Alr [2] (setting [6]), 0.275 ± 0.0073; in the test on E. coli TESEC Mtb Alr [2] (setting [7]), 0.229 ± 0.023; with E. coli TESEC Mtb Alr [2] (setting [8]), 0.186 ± 0.0019; in the test with E. coli TESEC Mtb Alr [2] (setting [9]), 0.149 ± 0.0088. Also, the growth with E. coli TESEC Mtb Asd (setting [10]) was determined as 0.271 ± 0.091; with E. coli TESEC Mtb Asd (setting [11]) it was 0.291 ± 0.082; in the test on E. coli TESEC Mtb DapB (setting [12]), 0.206 ± 0.024; with E. coli TESEC Mtb DapB (setting [13]), 0.236 ± 0.015; in test [3] it was 0.51 ± 0.076; with E. coli TESEC Mtb Alr [4] (setting [14]) it was 0.414 ± 0.011. The growth in the test on E. coli TESEC Mtb Alr [4] (setting [15]) was 0.35 ± 0.023.

As to `Cc1onc(-c2ccccc2Cl)c1C(=O)N[C@@H]1C(=O)N2[C@@H]1SC(C)(C)[C@@H]2C(=O)O` [Cloxacillin sodium salt], the growth turned out to be 0.2567 ± 0.0017 in test [1]; 0.288 ± 0.018 with E. coli TESEC Mtb Alr [2] (setting [5]); 0.267 ± 0.005 in the test on E. coli TESEC Mtb Alr [2] (setting [6]); 0.217 ± 0.025 in the test on E. coli TESEC Mtb Alr [2] (setting [7]); 0.183 ± 0.0023 with E. coli TESEC Mtb Alr [2] (setting [8]); 0.144 ± 0.0071 with E. coli TESEC Mtb Alr [2] (setting [9]). Further, the growth in the test with E. coli TESEC Mtb Asd (setting [10]) was 0.32 ± 0.051; in the test on E. coli TESEC Mtb Asd (setting [11]) it was 0.41 ± 0.046; with E. coli TESEC Mtb DapB (setting [12]), 0.162 ± 0.01; in the test on E. coli TESEC Mtb DapB (setting [13]), 0.208 ± 0.015; in test [3], 0.514 ± 0.11; in the test with E. coli TESEC Mtb Alr [4] (setting [14]) it was 0.417 ± 0.0066. The compound further gave a growth in the test with E. coli TESEC Mtb Alr [4] (setting [15]) of 0.344 ± 0.014.

As to `COc1ccc2c(c1)c(CC(=O)OCC(=O)O)c(C)n2C(=O)c1ccc(Cl)cc1` [Acemetacin], the growth was determined as 0.154 ± 0.0063 in test [1]; 0.198 ± 0.012 in the test with E. coli TESEC Mtb Alr [2] (setting [5]); 0.195 ± 0.0045 in the test with E. coli TESEC Mtb Alr [2] (setting [6]); 0.139 ± 0.0049 with E. coli TESEC Mtb Alr [2] (setting [7]); 0.109 ± 0.0015 in the test with E. coli TESEC Mtb Alr [2] (setting [8]); 0.131 ± 0.0045 with E. coli TESEC Mtb Alr [2] (setting [9]). For the same compound, the growth in the test with E. coli TESEC Mtb Asd (setting [10]) amounted to 0.21 ± 0.078; with E. coli TESEC Mtb Asd (setting [11]), 0.211 ± 0.012; in the test with E. coli TESEC Mtb DapB (setting [12]), 0.152 ± 0.0045; with E. coli TESEC Mtb DapB (setting [13]), 0.185 ± 0.024; in test [3], 0.363 ± 0.021; in the test with E. coli TESEC Mtb Alr [4] (setting [14]), 0.362 ± 0.084. Further, the growth with E. coli TESEC Mtb Alr [4] (setting [15]) came out at 0.183 ± 0.012.

On to `C[C@H](N[C@@H](CCc1ccccc1)C(=O)O)C(=O)N1CCC[C@H]1C(=O)O` [Enalaprilat dihydrate], for which the growth in test [1] was determined as 0.228 ± 0.0039; in the test with E. coli TESEC Mtb Alr [2] (setting [5]), 0.2913 ± 0.0017; in the test on E. coli TESEC Mtb Alr [2] (setting [6]), 0.285 ± 0.011; in the test on E. coli TESEC Mtb Alr [2] (setting [7]), 0.198 ± 0.019; in the test on E. coli TESEC Mtb Alr [2] (setting [8]) it was 0.208 ± 0.01; in the test on E. coli TESEC Mtb Alr [2] (setting [9]), 0.1379 ± 0.0012. Also, the growth with E. coli TESEC Mtb Asd (setting [10]) is 0.259 ± 0.063; with E. coli TESEC Mtb Asd (setting [11]) it was 0.31 ± 0.094; in the test on E. coli TESEC Mtb DapB (setting [12]) it was 0.21 ± 0.013; in the test with E. coli TESEC Mtb DapB (setting [13]), 0.216 ± 0.022; in test [3], 0.638 ± 0.025; in the test on E. coli TESEC Mtb Alr [4] (setting [14]), 0.411 ± 0.011. This compound also displayed a growth in the test with E. coli TESEC Mtb Alr [4] (setting [15]) of 0.308 ± 0.022.

As to `CCCOc1ccc(C(=O)OCCN(CC)CC)cc1N` [Proparacaine hydrochloride], the growth in test [1] is 0.228 ± 0.0033; with E. coli TESEC Mtb Alr [2] (setting [5]) it was 0.308 ± 0.017; in the test with E. coli TESEC Mtb Alr [2] (setting [6]), 0.268 ± 0.013; in the test with E. coli TESEC Mtb Alr [2] (setting [7]) it was 0.196 ± 0.0096; in the test on E. coli TESEC Mtb Alr [2] (setting [8]) it was 0.17 ± 0.0027; in the test with E. coli TESEC Mtb Alr [2] (setting [9]), 0.153 ± 0.0029. Besides, the growth in the test with E. coli TESEC Mtb Asd (setting [10]) is 0.46 ± 0.0053; in the test on E. coli TESEC Mtb Asd (setting [11]) it was 0.426 ± 0.025; in the test with E. coli TESEC Mtb DapB (setting [12]), 0.187 ± 0.0041; in the test on E. coli TESEC Mtb DapB (setting [13]), 0.231 ± 0.021; in test [3] it was 0.469 ± 0.043; in the test on E. coli TESEC Mtb Alr [4] (setting [14]), 0.408 ± 0.017. Also, the growth in the test on E. coli TESEC Mtb Alr [4] (setting [15]) turned out to be 0.354 ± 0.024.
